The nature of test [1]: compounds binding Alexa647 anti-His antibody – biochemical, small-molecule microarray, 635 nm fluorescence, artefact control for SMM control protein annotation, primary screen (AID 1128).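 Also: score merges feature fluorescence with signal-to-noise for each printed compound spot.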 Particulars: higher = more signal.
Test [2] concerns Human papillomavirus type 1a E7 protein (residues 1-88). The test is described as follows: HPV1a E7 small-molecule binders, primary screen, biochemical, small-molecule microarray, residues 1-88, 635 nm (AID 1129). The settings on record: small-molecule microarray binding, fluorescence 635 nm; higher = more signal.
Test [3] has as its target Focal adhesion kinase 1 (Homo sapiens) (UniProt Q05397). The test is described as follows: PTK2 protein binding on printed compound slides – biochemical, small-molecule microarray, 635/667 nm fluorescence, BSA, DTT, primary screen (AID 1130).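 Also: composite of spot emission at 667 nm and signal to noise over triplicate slides.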 Particulars: 635 nm fluorescence, higher = more signal.
For test [4], the system named is Fibrinogen (Alexa647-labelled). The test is described as follows: Alexa647-fibrinogen binding to printed small molecules – biochemical, small-molecule microarray, 635/667 nm fluorescence, artefact control for SMM control-protein annotation, profiling panel (AID 1131).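 Also: z-score merges 667 nm fluorescence with per-spot signal-to-noise over triplicate slides.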 The settings on record: fibrinogen-A647 binding fluorescence, higher = more signal.
For test [5], the target named is Follistatin (Homo sapiens) (UniProt P19883). The test is described as follows: FST protein binding to printed compounds – biochemical, small-molecule microarray, 635/667 nm fluorescence, primary screen (AID 1132). Particulars: 635 nm fluorescence, higher = more signal.
Follistatin (Homo sapiens), sequence (P19883 whole entry, looked up): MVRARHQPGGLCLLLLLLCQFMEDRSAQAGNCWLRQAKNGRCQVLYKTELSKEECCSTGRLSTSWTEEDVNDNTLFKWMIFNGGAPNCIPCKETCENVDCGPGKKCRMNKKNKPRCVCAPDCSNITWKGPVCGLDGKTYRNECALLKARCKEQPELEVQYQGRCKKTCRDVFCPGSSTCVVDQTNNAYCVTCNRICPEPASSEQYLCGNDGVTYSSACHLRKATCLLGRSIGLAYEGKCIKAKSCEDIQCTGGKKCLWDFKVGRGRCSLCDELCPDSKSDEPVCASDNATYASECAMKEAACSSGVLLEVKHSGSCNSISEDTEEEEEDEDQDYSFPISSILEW
Test [6] addresses Fibroblast growth factor 2 (Homo sapiens) (UniProt P09038). The test is described as follows: basic fibroblast growth factor binding to printed compounds – biochemical, small-molecule microarray, 635/667 nm fluorescence, primary screen (AID 1133). The settings on record: FGF2, fluorescence 635/667, higher = more signal.
A short description of test [7]: JC-1 mitochondrial potential readout, lung cancer cells – cell-based, A549, JC-1 fluorescence, basal, 24 h, 100 nL, profiling panel (AID 1138).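 Also: A549 lung adenocarcinoma cells under basal conditions with no added stimulus; test concentration not given here.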 The settings on record: higher = more signal.
The next test concerns Lefty1. The test is described as follows: Lefty1 protein binding to printed compounds – biochemical, small-molecule microarray, 635/667 nm fluorescence, primary screen (AID 1139). The settings on record: fluorescence 635/667, higher = more signal.
Test [8] concerns wheat germ agglutinin (Triticum aestivum), Alexa647-labelled. The test is described as follows: Alexa647-WGA lectin binding to printed small molecules – biochemical, small-molecule microarray, 635/667 nm fluorescence, artefact control for SMM control-protein annotation, profiling panel (AID 1140).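 Also: score merges 667 nm feature emission with signal to noise over triplicate slides.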 Particulars: WGA-A647 binding, 635 nm fluorescence, higher = more signal.
In test [9] the target is Luciferin 4-monooxygenase (Photinus pyralis) (UniProt P08659). The test is described as follows: inhibition of purified Photinus pyralis luciferase – biochemical, luminescence, purified enzyme, 2006 set, primary screen (AID 1141).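 Also: cell-free assay with purified firefly luciferase at 100 ng per well in PBS; test concentration not given here.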 The settings on record: purified firefly luciferase, SteadyGlo luminescence, 30 min; higher = more signal, called active from +8 up or from −8 down.
Luciferin 4-monooxygenase (Photinus pyralis), sequence (P08659 whole entry, looked up): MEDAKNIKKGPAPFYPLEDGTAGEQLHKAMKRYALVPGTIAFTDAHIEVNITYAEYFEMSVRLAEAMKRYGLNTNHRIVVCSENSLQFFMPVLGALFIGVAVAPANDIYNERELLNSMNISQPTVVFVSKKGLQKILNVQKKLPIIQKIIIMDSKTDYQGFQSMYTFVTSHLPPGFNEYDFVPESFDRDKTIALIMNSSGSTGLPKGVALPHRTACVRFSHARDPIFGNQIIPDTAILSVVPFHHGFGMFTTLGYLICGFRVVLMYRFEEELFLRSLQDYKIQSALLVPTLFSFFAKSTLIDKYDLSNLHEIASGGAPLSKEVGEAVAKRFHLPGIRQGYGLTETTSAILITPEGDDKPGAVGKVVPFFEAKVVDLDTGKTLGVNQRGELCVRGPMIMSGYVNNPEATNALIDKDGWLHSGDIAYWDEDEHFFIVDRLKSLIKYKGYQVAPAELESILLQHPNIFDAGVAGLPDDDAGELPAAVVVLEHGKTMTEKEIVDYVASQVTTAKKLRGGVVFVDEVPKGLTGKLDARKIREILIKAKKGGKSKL

Calls of active or inactive are those of the source.

Fibroblast growth factor 2 (Homo sapiens), sequence (P09038 whole entry, looked up): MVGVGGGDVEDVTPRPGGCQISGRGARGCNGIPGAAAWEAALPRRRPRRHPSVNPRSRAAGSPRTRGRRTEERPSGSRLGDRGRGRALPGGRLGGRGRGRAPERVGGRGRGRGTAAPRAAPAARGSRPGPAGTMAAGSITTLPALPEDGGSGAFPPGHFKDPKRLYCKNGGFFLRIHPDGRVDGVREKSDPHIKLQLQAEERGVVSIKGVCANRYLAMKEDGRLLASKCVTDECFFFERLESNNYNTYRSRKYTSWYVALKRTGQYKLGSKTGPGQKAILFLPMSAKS
Focal adhesion kinase 1 (Homo sapiens), sequence (Q05397 whole entry, looked up): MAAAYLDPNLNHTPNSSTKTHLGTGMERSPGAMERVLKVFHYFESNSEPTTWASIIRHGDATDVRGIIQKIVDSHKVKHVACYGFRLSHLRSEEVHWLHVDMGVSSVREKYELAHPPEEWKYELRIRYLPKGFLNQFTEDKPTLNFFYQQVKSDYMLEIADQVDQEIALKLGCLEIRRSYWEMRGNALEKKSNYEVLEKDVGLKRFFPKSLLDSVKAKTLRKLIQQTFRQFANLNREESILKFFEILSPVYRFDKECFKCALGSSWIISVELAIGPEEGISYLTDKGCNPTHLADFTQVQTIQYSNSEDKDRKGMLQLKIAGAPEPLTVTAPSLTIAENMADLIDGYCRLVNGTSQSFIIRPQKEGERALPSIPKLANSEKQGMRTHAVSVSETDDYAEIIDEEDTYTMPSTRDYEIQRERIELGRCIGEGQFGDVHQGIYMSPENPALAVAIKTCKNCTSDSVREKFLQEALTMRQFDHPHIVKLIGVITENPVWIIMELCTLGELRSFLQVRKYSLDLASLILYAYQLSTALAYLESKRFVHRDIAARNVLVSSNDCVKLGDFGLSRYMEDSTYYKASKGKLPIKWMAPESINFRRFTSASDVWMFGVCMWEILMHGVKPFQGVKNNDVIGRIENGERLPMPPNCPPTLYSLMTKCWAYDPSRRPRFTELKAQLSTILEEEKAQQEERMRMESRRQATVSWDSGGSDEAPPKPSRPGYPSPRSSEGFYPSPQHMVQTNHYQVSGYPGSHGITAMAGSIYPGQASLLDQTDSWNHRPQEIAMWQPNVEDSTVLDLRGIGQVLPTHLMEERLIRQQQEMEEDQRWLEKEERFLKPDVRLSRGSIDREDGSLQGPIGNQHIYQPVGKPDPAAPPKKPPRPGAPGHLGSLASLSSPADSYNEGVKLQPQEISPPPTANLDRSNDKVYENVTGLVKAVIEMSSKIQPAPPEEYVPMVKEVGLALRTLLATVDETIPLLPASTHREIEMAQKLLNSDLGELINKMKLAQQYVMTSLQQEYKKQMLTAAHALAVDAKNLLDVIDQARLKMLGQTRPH

On to `CN(C)CCCCCCNC(=O)[C@@H]1C[C@@H]2C(=O)NCC(=O)N2[C@@H]1c1ccc(O)cc1`, for which the composite z-score was 2.07 in test [1]; 1.18 in test [2]; 1.28 in test [3]; 0.842 in test [4]; 1.42 in test [5]; 1.65 in [6]. For the same compound, the figures for the composite z-score (with Lefty1; in test [8]) were 1.68 and 0.974, respectively. Moreover, the values for the z-score in [7] and in [9] were -0.736 and 0.335 (inactive), respectively.
Regarding `C[N+](C)(C)CCCCNC(=O)[C@H]1C[C@H]2C(=O)NCC(=O)N2[C@H]1c1ccc(O)cc1`, the composite z-score in [1] is 3.01; in test [2], 0.241; in [3], -0.169; in test [4], -0.0907; in test [5] it was 1.41; in test [6], 1.91. The composite z-score was 1.49 in the test with Lefty1 and -0.287 in [8]. The z-score was 0.244 in [7] and -0.367 (inactive) in [9].
In the case of `CC(C)(C)OC(=O)CC[C@@]1(C(=O)N2CCCCC2)N=C(c2ccc(OCCCO)cc2)O[C@@H]1c1ccccc1N=[N+]=[N-]`, the composite z-score stood at 2.83 in test [1]; 1.27 in test [2]; 1.7 in test [3]; 0.99 in [4]; 1.26 in test [5]; 0.722 in test [6]. Also, the composite z-score came to 0.0141 in the test with Lefty1 and 1.25 in [8]. The z-score in [7] was 1.95; in test [9] it was -11.7 (active).
As to `CC(C)C(CO)N1C(=O)[C@@H]2[C@H]3C(=O)OCC=C[C@H]3OC23C=CCN(Cn2nnc4ccccc42)C(=O)[C@@H]13` (stereo not given in full), the composite z-score in [1] was 0.36; in [2], -0.938; in test [3] it was 0.118; in [4] it was -0.424; in test [5] it was -0.802; in test [6] it was -1.05. Besides, the composite z-score was -1.72 in the test on Lefty1 and -0.203 in [8]. The z-score in test [7] is -0.58; in test [9], 0.152 (inactive).
As to `C=CC[C@]1(C(=O)NCC(O)CO)N=C(c2ccc(OCCCO)cc2)O[C@H]1c1ccccc1N=[N+]=[N-]` (stereo not given in full), the composite z-score in [1] is 2.28; in [2] it was 0.653; in [3] it was 0.302; in [4] it was 0.66; in [5] it was 1.1; in test [6] it was 0.264. For the same compound, the composite z-score is -0.661 in the test with Lefty1 and 0.986 in test [8]. The figures for the z-score in [7] and in test [9] were -0.152 and -6.91 (inactive), respectively.
As for `N#Cc1ccc(NN2C(C(O)c3ccccc3)C=CC3C(=O)N(c4ccccc4)C(=O)C32)cc1` (stereo not given), the composite z-score in test [1] was 0.324; in test [2] it was 0.954; in test [3], 0.452; in test [4], -0.456; in [5] it was 0.927; in test [6] it was -0.217. The composite z-score in the test with Lefty1 is -0.272; in [8] it was 0.635. Besides, the results for the z-score in test [7] and in [9] were 1.41 and 0.884 (inactive), respectively.
On to `O=C1O[C@H](c2ccccc2)[C@H](c2ccccc2)N2[C@H]1[C@@H](C(=O)N1CCCCCCC1)[C@]1(C(=O)Nc3ccccc31)[C@H]2c1ccc(O)cc1`, for which the composite z-score in test [1] worked out at 3.64; in test [2] it was 1.34; in test [3], 3.9; in [4], 0.514; in test [5], 1.55; in [6], 1.54. Also, the composite z-score with Lefty1 came to 1.85; in [8] it was 1.77. For the same compound, the z-score was 0.0754 in [7] and -0.809 (inactive) in test [9].
For the compound `C[N+](C)(C)CCCC[C@@H]1NC(=O)[C@@H]2C[C@H](C(=O)NCCCCCNC(=O)CS)[C@H](c3cccc(OCCO)c3)N2C1=O`, the composite z-score is 0.664 in test [1]; 0.14 in [2]; 0.0046 in test [3]; 0.909 in test [4]; 1.25 in test [5]; 1.5 in [6]. For the same compound, the composite z-score with Lefty1 is 0.272; in test [8], 0.134. The z-score was 1.71 in test [7] and -1.68 (inactive) in test [9].
`C=C(/C(=C/C[C@@H](OC(=O)c1ccncc1)c1ccccc1OCCO)c1cnc2ccccc2c1)C(C)C`: the composite z-score in test [1] came to 1.18; in test [2], 0.896; in test [3] it was 0.204; in test [4], 0.963; in [5], 1.45; in [6] it was 1.87. For the same compound, the composite z-score came to 1.65 in the test with Lefty1 and 0.869 in test [8]. For the same compound, the z-score in test [7] was 0.494; in [9] it was -1.08 (inactive).
Consider `COCC(=C=CC[C@@H](O)c1ccccc1OCCO)C[C@@H](O)COCc1ccccc1`, for which the composite z-score in [1] was 0.477; in test [2], 1.01; in [3] it was -0.134; in [4], 0.357; in test [5], 0.403; in test [6], 0.456. Moreover, the composite z-score in the test on Lefty1 is 0.317; in test [8], 1.05. Besides, the figures for the z-score in test [7] and in test [9] were 1.8 and -2.4 (inactive), respectively.
`CCOC(=O)C[C@H]1[C@H](OC(=O)c2cc3ccccc3oc2=O)[C@@H](NC(=O)c2ccc3ccccc3n2)c2cc(OCCCO)ccc2N1C(=O)c1ccc2ccccc2n1`: the composite z-score in [1] came out at 0.81; in test [2] it was 0.784; in test [3], 0.114; in [4], 0.541; in test [5], 0.99; in test [6], 0.818. In addition, the composite z-score in the test on Lefty1 was 1.44; in test [8] it was 0.131. In addition, the z-score was 1.1 in [7] and -0.204 (inactive) in test [9].
Take `COC(=O)[C@@]1(Cc2ccc(F)cc2)[C@@H]2[C@@H](CC(=O)[C@H]2CC(=O)C(=O)N2CCCC2)CN1C(=O)c1ccccc1`: the composite z-score in test [1] stood at 0.266; in [2], 1.24; in test [3], 1.51; in [4], 0.931; in test [5], 0.95; in test [6], 0.455. The composite z-score with Lefty1 was -1.01; in test [8], 0.772. Moreover, the z-score was 0.694 in test [7] and 2.19 (inactive) in [9].
Consider `O=C1N(Cc2ccccc2)c2ccccc2[C@H]2OC(c3ccc(OCCCO)cc3)=N[C@@]12CCS(=O)(=O)c1ccccc1`, for which the composite z-score in test [1] came out at 1.68; in test [2], 1.25; in test [3] it was 1.06; in test [4], 0.984; in [5], 1.2; in test [6] it was 1.36. Moreover, the results for the composite z-score (with Lefty1; in [8]) were 0.689 and 0.726, respectively. The z-score in test [7] is -1.26; in test [9], -0.202 (inactive).
For the compound `C#CCOC(=O)N[C@H](C=CCCCC)c1ccccc1`, the composite z-score is 1.33 in [1]; 0.95 in [2]; 0.4 in test [3]; 0.762 in [4]; -0.101 in test [5]; -0.204 in [6]. In addition, the composite z-score was -1.09 with Lefty1 and 0.817 in test [8]. The z-score in test [7] was 0.59; in [9] it was 0.597 (inactive).

The record behind these values is PubChem BioAssay.
